Rows were chosen to be rich in hits. Some 11% of all compounds tested hit in one or more screens of this group.
PNC assembly inh: inhibitors of perinucleolar compartment assembly; PC3M PTB-GFP, PNC prevalence imaging, 16 h; active compounds read low; 140,000 tested, 3.1% active; activity change (PNC), negative = inhibition, % at 10 µM; AID 2417;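 active = readout at or below -70, meaning at least 70% loss of cells showing the perinucleolar compartment, a nuclear body marking cancer cells; inconclusive = readout between -30 and a set limit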;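 note: plate controls were DMSO wells for no effect and camptothecin positive control wells for full effect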
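Compounds are pinned in duplicate onto adhered PC3M cells stably expressing GFP-tagged PTB and incubated 16 h at 37 C. Cells are then fixed, nuclei stained with Hoechst, and PNC-positive cells counted.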
HPGD block: HPGD (human) dehydrogenase inhibition. 150,000 tested, 4.3% active. Potency, µM, inactives show top-dose activity change, negative = inhibition, actives largely listed as inhibitors. purified HPGD, NADH fluorescence kinetic, PGE2 substrate. P15428; note: potency is the fitted concentration of half-maximal effect; % is set by controls: 0 for no effect and ±100 for the full control effect
Target sequence (P15428 whole entry, looked up): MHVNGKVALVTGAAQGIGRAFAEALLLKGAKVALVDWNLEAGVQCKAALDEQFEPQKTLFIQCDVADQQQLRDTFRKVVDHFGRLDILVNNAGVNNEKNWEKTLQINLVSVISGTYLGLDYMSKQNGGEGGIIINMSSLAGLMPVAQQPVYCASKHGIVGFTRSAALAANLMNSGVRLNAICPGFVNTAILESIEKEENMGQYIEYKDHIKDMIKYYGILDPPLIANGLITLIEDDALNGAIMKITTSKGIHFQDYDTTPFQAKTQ
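20 nM HPGD preincubated 15 min at room temperature with compound in 50 mM Tris-HCl pH 8, 0.01% Tween 20. Started with 1 mM NAD+ and 30 uM prostaglandin E2; NADH fluorescence (360/450 nm) read 5 times over 30-s intervals, last minus first.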
HTT ATP protect: Huntington cell model cytoprotection by ATP luminescence; PC12 HTT-Q103 induced, cytoprotection, ATP luminescence, 40 h; 230,000 tested, 0.14% active; AID 1471; Potency, µM (doses to about 56.4 µM), for inactives: cytoprotection (ATP increase), hits mostly activators; active = well fitted curve in the direction sought with a large enough effect; inconclusive = small, poorly fitted or top-dose-only effect, or another doubt; inactive = no such curve, though single readings can be large; an effect the other way counts as inactive or inconclusive; note: potency is the fitted concentration of half-maximal effect; % of control where 0% means no effect; nearly all actives have a fitted effect of over 45% in size
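Compounds added alongside 100 nM tebufenozide, which induces toxic Q103 huntingtin exon 1-GFP in stable PC12 cells; surviving cells quantified by luminescent ATP measurement. Medium: phenol red-free DMEM, 5% equine and 5% calf serum.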
ALDH1A1 block: blocks purified human ALDH1A1 activity; P00352; Purified ALDH1A1, NADH fluorescence, propionaldehyde substrate; Potency, µM (top dose mostly 75.3 µM), for the others: at the top dose activity, negative = inhibition, usual class: inhibitors; 220,000 tested, 7.3% active;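 note: potency is the fitted concentration of half-maximal effect; plate controls were no enzyme wells and a reference inhibitor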
HttQ103 aggreg: inhibitors of mutant huntingtin aggregate formation in PC12 cells. PC12 HttQ103-GFP aggregates, Acumen cytometry, 40 h. Potency, µM (highest dose often 46.1 µM), inactives show top-dose activity change, negative = inhibition, hits mostly inhibitors. 220,000 tested, 1.1% active; active = well fitted curve in the direction sought with a large enough effect; inconclusive = small, poorly fitted or top-dose-only effect, or another doubt; inactive = no such curve, though single readings can be large; an effect the other way counts as inactive or inconclusive; note: potency is the fitted concentration of half-maximal effect; % is set by controls: 0 for no effect and ±100 for the full control effect; nearly all actives have a fitted effect of over 60% in size
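Compounds (qHTS titration) were added to PC12 cells expressing an ecdysone-driven HTT exon 1 Q103–GFP fusion after induction with 100 nM tebufenozide. Aggregate formation was measured as GFP objects in cell lysates.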
GoLoco inh red: inhibitors of human Gai1-RGS12 GoLoco interaction (red fluorophore) | Potency, µM (series often up to 61.6 µM), without a hit: at the top dose activity, negative = inhibition, actives largely listed as inhibitors | P63096 | 230,000 tested, 0.44% active | Gai1:RGS12 GoLoco peptide FP, rhodamine, 10 min | AID 880; active = well fitted inhibition curve with a large enough effect, not every such curve was filed as active; inactive = no such curve, though single readings can be large or run the other way; note: potency is the fitted concentration of half-maximal effect; % is set by controls: 0 for no effect and ±100 for the full control effect; nearly all actives have a fitted effect of over 30% in size
* marks the source's active call; other numbers are inactive results; ? = inconclusive; · = not tested or not shown; [ ] = remark or other dose. Unless noted, calls come from the whole dose curve; as a rule, active = well fitted inhibition curve with a large enough effect (not every such curve was filed as active); inconclusive = small, poorly fitted or top-dose-only effect, or another doubt; inactive = no such curve, though single readings can be large or run the other way.

SMILES	PNC assembly inh	HPGD block	HTT ATP protect	ALDH1A1 block	HttQ103 aggreg	GoLoco inh red
C/C(=N\NC(=O)c1sccc1-n1cccc1)c1cccs1	·	·	-19.2%	-2.6%	-22.9%	2.0%
CN(C)CCNC(=O)c1ccc(COc2ccc(Cl)cc2Cl)cc1	78.0	?	-51.7%	4.1%	-5.1%	12.1%
c1csc(CNc2ccnc(-c3ccc4c(c3)OCO4)n2)c1	·	·	-284.5%	?	·	-15.6%
CCS(=O)(=O)N1CCN(c2ccc(C(=O)NC3C4CC5CC(C4)CC3C5)cc2[N+](=O)[O-])CC1 (stereo not given)	-12.9	-1.2%	-6.3%[10 µM]	7.08µM*	?	6.0%
Brc1ccc(CSc2nnc(-c3ccccn3)n2Cc2ccco2)cc1	23.4	-12.6%	10.7%[0.074 µM]	5.7%	-13.5%	7.8%
COC(=O)c1ccccc1NC(=S)NC(=O)c1ccccc1	1.2	?	-10.7%	?	8.7%	4.8%
CCOc1ccc(NC(=O)CS(=O)CC(=O)NC2CCCc3ccccc32)cc1 (stereo not given)	-1.0	-5.8%	-5.8%[10 µM]	6.31µM*	12.2%	1.3%
Cc1ccc(-c2cc3c(nn2)-c2ccccc2C3=O)cc1	·	·	-61.7%[10 µM]	·	0.9%[9.22 µM]	0.2%
Cc1ccc(N2C(=O)C3C4C=CC(CNC(=S)Nc5cccc(Cl)c5)(O4)C3C2=O)cc1 (stereo not given)	-11.7	-28.3%	23.5%[10 µM]	1.58µM*	8.0%	-19.3%
Cn1c(=O)c2c(nc(NCc3ccco3)n2CCc2ccccc2)n(C)c1=O	-5.0	-3.4%	-21.4%	11.0%	12.6µM*	4.9%
CO[C@H]1C[C@@H]2CC[C@@H](C)[C@@](O)(O2)C(=O)C(=O)N2CCCC[C@H]2C(=O)O[C@H]([C@H](C)C[C@@H]2CC[C@@H](O)[C@H](OC)C2)CC(=O)[C@H](C)/C=C(\C)[C@@H](O)[C@@H](OC)C(=O)[C@H](C)C[C@H](C)/C=C/C=C/C=C/1C	·	·	-51.5%	·	-20.7%	·
Cc1cccc(Cn2c(SCC(=O)Nc3ccccc3)nc3c2c(=O)[nH]c(=O)n3C)c1	-10.3	22.4µM*	-0.8%	?	-8.8%	9.9%
O=c1[nH]c(SCc2ccc(Cl)cc2)nc2c1CCC2	-8.6	4.47µM*	-11.9%	-5.5%	-6.2%	1.3%
Cc1cc(=O)[nH]c(SCC(=O)N2CCCc3ccccc32)n1	-100.0*	-9.2%	30.4%[10 µM]	-1.4%	24.5%	-1.9%
O=C(Nc1ccc(N2CCN(C(=O)c3ccco3)CC2)c(Cl)c1)c1c(F)c(F)c(F)c(F)c1F	-15.6	-15.6%	9.6%[10 µM]	-6.6%	?	1.5%
CCc1cc(C(=O)N2CCCC(CNS(=O)(=O)c3cccs3)C2)n(C)n1 (stereo not given)	·	·	-6.6%[10 µM]	5.01µM*	-11.7%[9.22 µM]	4.5%
O=C(COC(=O)c1c(Cl)ccc(Cl)c1Cl)NC1CCS(=O)(=O)C1 (stereo not given)	·	·	-24.5%[10 µM]	1.2%	2.4%	8.1%
Cc1ccc(Oc2ccc(NC(=O)CCC(=O)OCC(=O)c3cccs3)cc2)cc1C	-7.7	-27.8%	-33.6%	?	-12.3%	9.1%
O=C(Nc1ccc(S(=O)(=O)N2CCCC2)cc1)C1COc2ccccc2O1 (stereo not given)	-90.4*	-10.4%	-4.1%	-2.9%	-10.3%	-15.9%
CC(C)(O)[C@@H]1CCC[N+]2(C)CCCC[C@H]12 (stereo not given in full)	·	-4.4%	-0.6%	12.6%	·	-6.2%
O=C(c1ccco1)N1CCN(C(=O)c2cc(-c3ccncc3)nc3ccc(Br)cc23)CC1	·	·	-3.9%	·	·	·
COc1ccccc1N1CCN(/N=C/c2cc(OC)c(O)c(OC)c2)CC1	30.7	?	14.5%[10 µM]	15.8µM*	-14.0%	2.82µM*
Fc1ccc2[nH]c3c(N4CCN(c5ccccc5)CC4)ncnc3c2c1	-126.1*	?	29.5%[1.9 µM]	-2.1%	22.4µM*	6.2%
NS(=O)(=O)c1ccc(CCNCC(=O)N2CCC(Cc3ccccc3)CC2)cc1	·	·	6.0%[10 µM]	10µM*	10.8%[9.22 µM]	-13.3%
O=C(/C=C/c1ccccc1Cl)N(Cc1ccc(Cl)cc1)C1CCS(=O)(=O)C1 (stereo not given)	-98.2*	-3.7%	-2.5%[10 µM]	-6.0%	-5.5%	-0.9%
Cc1cc(C)n(C(=O)CNC(=O)/C=C/c2ccccc2)n1	·	·	9.8%[10 µM]	5.9%	7.2%[9.22 µM]	-6.6%
C/C(=N\NS(=O)(=O)c1ccccc1)c1ccc2c(c1)OCO2	·	·	-36.1%	?	2.8%	-0.1%
CN(C)C=Nc1ncc2c3ccccc3n(Cc3ccccc3)c2c1C#N	-2.4	?	-15.7%	?	-12.2%	-4.4%
Cn1c(=O)[nH]c(=O)c2c1nc(SCCN1CCCCC1)n2Cc1ccccc1	?	25.1µM*	-6.1%[10 µM]	?	1.2%	1.2%
